Measured values reported in the supplement of paper PMC12282887.
± gives the standard deviation of the averaged measurements.

How the values were obtained:
Assay in all cases: promoter activity interaction Z-score (Lux/OD deviation from empty-vector control); higher = stronger promoter induction by the compound
[1] = test system: E. coli BW25113 acrABp lux reporter
Procedure, shortened: (§1)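 E. coli BW25113 (wild type or marA, soxS or rob deletion) carrying low-copy luxCDABE promoter reporters grew in 40 µl LB Lennox in 384-well plates at 37°C. Each compound was tested at four 1:2 dilutions in biological duplicates. OD600 and luminescence were read every 30 min for 12 h. Areas were taken over 0–8 h (wild type) or 1–9 h (mutants), and wells below 10% of median growth area were removed. The score is the Z-transformed residual of growth-normalised luminescence fitted against the empty-vector control.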

[2] = test system: E. coli BW25113 marRABp lux reporter
Procedure, shortened: as §1

[3] = test system: E. coli BW25113 micFp lux reporter
Procedure, shortened: as §1

[4] = test system: E. coli BW25113 ompFp lux reporter
Procedure, shortened: as §1

[5] = 0.048 µg/ml, genetic background: wild type
[6] = 0.048 µg/ml, genetic background: ΔmarA
[7] = 0.048 µg/ml, genetic background: Δrob
[8] = 0.048 µg/ml, genetic background: ΔsoxS
[9] = 0.1 µg/ml, genetic background: wild type
[10] = 0.1 µg/ml, genetic background: ΔmarA
[11] = 0.1 µg/ml, genetic background: Δrob
[12] = 0.1 µg/ml, genetic background: ΔsoxS
[13] = 0.19 µg/ml, genetic background: wild type
[14] = 0.19 µg/ml, genetic background: ΔmarA
[15] = 0.19 µg/ml, genetic background: Δrob
[16] = 0.19 µg/ml, genetic background: ΔsoxS
[17] = 0.38 µg/ml, genetic background: wild type
[18] = 0.38 µg/ml, genetic background: ΔsoxS

## CCC(C)CCCC(=O)N[C@@H](CCN)C(=O)N[C@H](C(=O)N[C@@H](CCN)C(=O)N[C@H]1CCNC(=O)[C@H]([C@@H](C)O)NC(=O)[C@H](CCN)NC(=O)[C@H](CCN)NC(=O)[C@H](CC(C)C)NC(=O)[C@@H](CC(C)C)NC(=O)[C@H](CCN)NC1=O)[C@@H](C)O (stereo partly drawn) [Colistin]
[1]; [5]
  promoter activity interaction Z-score: 0.00962 ± 0.11
[1]; [6]
  promoter activity interaction Z-score: -0.167 ± 0.31
[1]; [7]
  promoter activity interaction Z-score: 0.139 ± 0.096
[1]; [8]
  promoter activity interaction Z-score: 0.0289 ± 0.14
[1]; [9]
  promoter activity interaction Z-score: 0.308 ± 0.22
[1]; [10]
  promoter activity interaction Z-score: 0.524 ± 0.34
[1]; [11]
  promoter activity interaction Z-score: 0.0214 ± 0.021
[1]; [12]
  promoter activity interaction Z-score: -0.00861 ± 0.23
[1]; [13]
  promoter activity interaction Z-score: 0.246 ± 0.16
[1]; [14]
  promoter activity interaction Z-score: -0.482 ± 0.29
[1]; [15]
  promoter activity interaction Z-score: 0.192 ± 0.051
[1]; [16]
  promoter activity interaction Z-score: -0.0737 ± 0.12
[1]; [17]
  promoter activity interaction Z-score: 0.607 ± 0.1
[1]; [18]
  promoter activity interaction Z-score: 2.31 ± 2.5
[2]; [5]
  promoter activity interaction Z-score: -0.253 ± 0.2
[2]; [6]
  promoter activity interaction Z-score: -0.196 ± 0.055
[2]; [7]
  promoter activity interaction Z-score: 0.00109 ± 0.051
[2]; [8]
  promoter activity interaction Z-score: 0.178 ± 0.25
[2]; [9]
  promoter activity interaction Z-score: -0.233 ± 0.24
[2]; [10]
  promoter activity interaction Z-score: -0.108 ± 0.097
[2]; [11]
  promoter activity interaction Z-score: -0.0851 ± 0.097
[2]; [12]
  promoter activity interaction Z-score: 0.0244 ± 0.049
[2]; [13]
  promoter activity interaction Z-score: -0.154 ± 0.21
[2]; [14]
  promoter activity interaction Z-score: -0.0032 ± 0.049
[2]; [15]
  promoter activity interaction Z-score: 0.0892 ± 0.15
[2]; [16]
  promoter activity interaction Z-score: 0.023 ± 0.025
[2]; [17]
  promoter activity interaction Z-score: 1.21 ± 0.13
[2]; [18]
  promoter activity interaction Z-score: 1.22
[3]; [5]
  promoter activity interaction Z-score: -0.359 ± 0.049
[3]; [6]
  promoter activity interaction Z-score: 0.0434 ± 0.083
[3]; [7]
  promoter activity interaction Z-score: 0.0506 ± 0.077
[3]; [8]
  promoter activity interaction Z-score: -0.14 ± 0.12
[3]; [9]
  promoter activity interaction Z-score: -0.48 ± 0.39
[3]; [10]
  promoter activity interaction Z-score: -0.0509 ± 0.014
[3]; [11]
  promoter activity interaction Z-score: 0.0439 ± 0.063
[3]; [12]
  promoter activity interaction Z-score: -0.113 ± 0.06
[3]; [13]
  promoter activity interaction Z-score: -0.562 ± 0.18
[3]; [14]
  promoter activity interaction Z-score: -0.217 ± 0.25
[3]; [15]
  promoter activity interaction Z-score: -0.229 ± 0.24
[3]; [16]
  promoter activity interaction Z-score: -0.514 ± 0.082
[3]; [17]
  promoter activity interaction Z-score: -0.607 ± 0.2
[4]; [5]
  promoter activity interaction Z-score: -0.346 ± 0.26
[4]; [6]
  promoter activity interaction Z-score: -0.0916 ± 0.57
[4]; [7]
  promoter activity interaction Z-score: -0.0368 ± 0.43
[4]; [8]
  promoter activity interaction Z-score: 0.093 ± 0.28
[4]; [9]
  promoter activity interaction Z-score: -0.267 ± 0.43
[4]; [10]
  promoter activity interaction Z-score: 0.449 ± 0.06
[4]; [11]
  promoter activity interaction Z-score: 0.19 ± 0.37
